Measurements taken from the supplement of paper PMC11001985.
Unmarked numbers belong to inactive results.

The targets below were run with C#CCNC(=O)CCSSCCC(=O)NCCc1ccc(C=O)c(C=O)c1 (assay: lysine labeling ratio R10:1 (500 µM / 50 µM probe), SILAC-ABPP in living cells; higher = lower intrinsic lysine reactivity toward the probe, active = 2 or less). Settings: HeLa; probe concentrations 500 vs 50 µM.
Summary of the method: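 With forward and reverse label swaps, light and heavy SILAC HeLa cells, alive and in PBS at room temperature, were exposed to either 500 µM or 50 µM of an alkyne-tagged lysine probe bearing a disulfide link. After mixing, lysates were clicked to biotin-azide, cut with trypsin, pulled down on neutravidin, freed with DTT, alkylated and analysed on a TIMS-TOF Pro by LC-MS/MS. The per-lysine value R is the median over forward and reverse replicates of the filtered median high-probe/low-probe MS1 peptide ratio. It is capped at 20.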

UniProt Q6NZI2, sequence (Q6NZI2 whole entry): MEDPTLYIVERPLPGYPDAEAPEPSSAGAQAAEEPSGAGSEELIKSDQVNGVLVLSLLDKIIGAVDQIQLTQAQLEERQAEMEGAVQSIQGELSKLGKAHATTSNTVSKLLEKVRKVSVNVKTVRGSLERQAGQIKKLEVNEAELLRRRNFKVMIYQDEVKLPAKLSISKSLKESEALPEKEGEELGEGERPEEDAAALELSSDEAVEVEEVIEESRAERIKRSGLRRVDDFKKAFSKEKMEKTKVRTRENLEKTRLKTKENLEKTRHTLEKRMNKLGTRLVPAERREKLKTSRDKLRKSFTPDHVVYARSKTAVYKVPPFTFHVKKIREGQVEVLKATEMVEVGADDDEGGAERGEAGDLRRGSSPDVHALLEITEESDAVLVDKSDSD
UniProt O75054, sequence (O75054 whole entry): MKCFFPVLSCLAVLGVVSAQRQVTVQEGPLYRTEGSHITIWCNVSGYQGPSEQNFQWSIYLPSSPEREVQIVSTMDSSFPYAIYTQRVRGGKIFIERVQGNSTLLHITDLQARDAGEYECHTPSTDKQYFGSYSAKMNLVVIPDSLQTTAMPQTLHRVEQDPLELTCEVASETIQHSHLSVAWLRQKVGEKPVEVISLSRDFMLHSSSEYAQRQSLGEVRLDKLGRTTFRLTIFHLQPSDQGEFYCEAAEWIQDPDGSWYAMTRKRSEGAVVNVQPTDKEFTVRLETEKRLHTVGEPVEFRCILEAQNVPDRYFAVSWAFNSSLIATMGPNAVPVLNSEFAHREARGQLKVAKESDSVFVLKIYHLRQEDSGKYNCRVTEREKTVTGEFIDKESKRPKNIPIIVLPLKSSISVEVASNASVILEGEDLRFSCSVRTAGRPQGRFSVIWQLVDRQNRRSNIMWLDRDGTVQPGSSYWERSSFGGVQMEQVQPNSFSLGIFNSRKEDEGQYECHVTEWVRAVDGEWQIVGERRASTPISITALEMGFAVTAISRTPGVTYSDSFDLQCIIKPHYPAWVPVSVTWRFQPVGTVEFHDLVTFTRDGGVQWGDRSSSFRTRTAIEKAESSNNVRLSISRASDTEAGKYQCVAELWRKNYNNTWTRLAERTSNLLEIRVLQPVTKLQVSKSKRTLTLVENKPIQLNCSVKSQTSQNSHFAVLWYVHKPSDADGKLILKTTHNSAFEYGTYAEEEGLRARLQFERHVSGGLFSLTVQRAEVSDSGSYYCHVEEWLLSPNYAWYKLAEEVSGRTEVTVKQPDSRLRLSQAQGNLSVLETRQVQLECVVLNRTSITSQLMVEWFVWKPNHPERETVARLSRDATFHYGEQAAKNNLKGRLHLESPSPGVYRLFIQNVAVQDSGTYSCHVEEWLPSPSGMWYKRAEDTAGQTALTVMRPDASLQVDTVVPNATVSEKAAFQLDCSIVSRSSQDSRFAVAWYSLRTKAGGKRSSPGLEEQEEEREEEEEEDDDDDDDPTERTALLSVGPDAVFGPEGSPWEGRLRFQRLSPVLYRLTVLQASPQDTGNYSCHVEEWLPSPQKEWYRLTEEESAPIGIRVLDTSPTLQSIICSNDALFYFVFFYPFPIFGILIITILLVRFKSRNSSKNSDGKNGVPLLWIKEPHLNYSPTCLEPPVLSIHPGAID
UniProt P06756, sequence (P06756 whole entry): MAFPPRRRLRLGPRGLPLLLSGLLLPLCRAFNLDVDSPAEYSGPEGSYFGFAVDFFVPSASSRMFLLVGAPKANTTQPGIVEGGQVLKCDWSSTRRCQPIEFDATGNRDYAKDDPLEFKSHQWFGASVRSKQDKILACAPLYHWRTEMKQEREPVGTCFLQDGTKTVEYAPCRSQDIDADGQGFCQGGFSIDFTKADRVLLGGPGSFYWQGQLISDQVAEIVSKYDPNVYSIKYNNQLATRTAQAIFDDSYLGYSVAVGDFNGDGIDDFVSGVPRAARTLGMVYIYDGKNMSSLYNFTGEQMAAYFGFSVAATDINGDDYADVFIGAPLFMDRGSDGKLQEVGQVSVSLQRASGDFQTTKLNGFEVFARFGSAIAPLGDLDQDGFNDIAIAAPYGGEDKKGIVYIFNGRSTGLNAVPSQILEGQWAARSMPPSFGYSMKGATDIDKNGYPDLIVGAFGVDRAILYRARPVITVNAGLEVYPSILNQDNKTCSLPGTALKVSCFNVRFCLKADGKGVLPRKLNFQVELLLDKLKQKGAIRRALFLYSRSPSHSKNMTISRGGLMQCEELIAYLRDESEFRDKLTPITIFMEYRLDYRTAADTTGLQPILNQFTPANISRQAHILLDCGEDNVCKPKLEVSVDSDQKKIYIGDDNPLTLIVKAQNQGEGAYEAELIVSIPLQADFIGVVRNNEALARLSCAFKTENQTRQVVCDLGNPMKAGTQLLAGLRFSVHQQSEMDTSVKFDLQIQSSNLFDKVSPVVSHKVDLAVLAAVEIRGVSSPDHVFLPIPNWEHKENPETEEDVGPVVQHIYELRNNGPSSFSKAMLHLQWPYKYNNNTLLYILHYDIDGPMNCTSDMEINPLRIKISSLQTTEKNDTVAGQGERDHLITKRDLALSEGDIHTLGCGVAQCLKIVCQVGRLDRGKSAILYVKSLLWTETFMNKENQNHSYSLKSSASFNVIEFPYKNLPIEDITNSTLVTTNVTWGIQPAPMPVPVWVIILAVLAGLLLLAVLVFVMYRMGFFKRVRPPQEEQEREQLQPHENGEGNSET
UniProt Q9UIQ6, sequence (Q9UIQ6 whole entry): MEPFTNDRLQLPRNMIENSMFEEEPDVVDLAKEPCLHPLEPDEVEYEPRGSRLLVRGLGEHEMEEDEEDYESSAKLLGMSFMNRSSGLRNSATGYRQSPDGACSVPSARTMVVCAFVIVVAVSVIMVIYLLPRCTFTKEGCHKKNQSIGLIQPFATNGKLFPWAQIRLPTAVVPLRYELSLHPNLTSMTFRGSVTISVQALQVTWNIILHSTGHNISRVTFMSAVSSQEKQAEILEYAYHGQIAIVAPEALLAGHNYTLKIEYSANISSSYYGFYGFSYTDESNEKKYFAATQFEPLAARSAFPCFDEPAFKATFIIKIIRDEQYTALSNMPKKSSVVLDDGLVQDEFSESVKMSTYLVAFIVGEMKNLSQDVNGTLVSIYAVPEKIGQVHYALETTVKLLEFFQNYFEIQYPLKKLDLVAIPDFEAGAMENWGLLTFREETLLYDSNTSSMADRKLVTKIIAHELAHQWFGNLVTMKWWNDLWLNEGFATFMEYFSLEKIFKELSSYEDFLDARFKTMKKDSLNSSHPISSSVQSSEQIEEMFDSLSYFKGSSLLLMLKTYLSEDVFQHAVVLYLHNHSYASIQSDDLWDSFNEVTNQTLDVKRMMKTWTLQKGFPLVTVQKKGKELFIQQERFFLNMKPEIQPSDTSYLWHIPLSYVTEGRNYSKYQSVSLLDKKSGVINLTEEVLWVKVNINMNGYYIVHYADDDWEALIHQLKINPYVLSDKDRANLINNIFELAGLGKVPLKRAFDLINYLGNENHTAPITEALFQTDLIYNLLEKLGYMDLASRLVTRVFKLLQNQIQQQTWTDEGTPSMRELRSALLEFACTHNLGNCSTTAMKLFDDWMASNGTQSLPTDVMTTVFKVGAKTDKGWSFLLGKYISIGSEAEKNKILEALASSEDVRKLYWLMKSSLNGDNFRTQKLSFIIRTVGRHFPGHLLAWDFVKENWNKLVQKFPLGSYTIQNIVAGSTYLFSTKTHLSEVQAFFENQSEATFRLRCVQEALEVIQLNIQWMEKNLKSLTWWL
UniProt Q9Y6M7, sequence (Q9Y6M7 whole entry): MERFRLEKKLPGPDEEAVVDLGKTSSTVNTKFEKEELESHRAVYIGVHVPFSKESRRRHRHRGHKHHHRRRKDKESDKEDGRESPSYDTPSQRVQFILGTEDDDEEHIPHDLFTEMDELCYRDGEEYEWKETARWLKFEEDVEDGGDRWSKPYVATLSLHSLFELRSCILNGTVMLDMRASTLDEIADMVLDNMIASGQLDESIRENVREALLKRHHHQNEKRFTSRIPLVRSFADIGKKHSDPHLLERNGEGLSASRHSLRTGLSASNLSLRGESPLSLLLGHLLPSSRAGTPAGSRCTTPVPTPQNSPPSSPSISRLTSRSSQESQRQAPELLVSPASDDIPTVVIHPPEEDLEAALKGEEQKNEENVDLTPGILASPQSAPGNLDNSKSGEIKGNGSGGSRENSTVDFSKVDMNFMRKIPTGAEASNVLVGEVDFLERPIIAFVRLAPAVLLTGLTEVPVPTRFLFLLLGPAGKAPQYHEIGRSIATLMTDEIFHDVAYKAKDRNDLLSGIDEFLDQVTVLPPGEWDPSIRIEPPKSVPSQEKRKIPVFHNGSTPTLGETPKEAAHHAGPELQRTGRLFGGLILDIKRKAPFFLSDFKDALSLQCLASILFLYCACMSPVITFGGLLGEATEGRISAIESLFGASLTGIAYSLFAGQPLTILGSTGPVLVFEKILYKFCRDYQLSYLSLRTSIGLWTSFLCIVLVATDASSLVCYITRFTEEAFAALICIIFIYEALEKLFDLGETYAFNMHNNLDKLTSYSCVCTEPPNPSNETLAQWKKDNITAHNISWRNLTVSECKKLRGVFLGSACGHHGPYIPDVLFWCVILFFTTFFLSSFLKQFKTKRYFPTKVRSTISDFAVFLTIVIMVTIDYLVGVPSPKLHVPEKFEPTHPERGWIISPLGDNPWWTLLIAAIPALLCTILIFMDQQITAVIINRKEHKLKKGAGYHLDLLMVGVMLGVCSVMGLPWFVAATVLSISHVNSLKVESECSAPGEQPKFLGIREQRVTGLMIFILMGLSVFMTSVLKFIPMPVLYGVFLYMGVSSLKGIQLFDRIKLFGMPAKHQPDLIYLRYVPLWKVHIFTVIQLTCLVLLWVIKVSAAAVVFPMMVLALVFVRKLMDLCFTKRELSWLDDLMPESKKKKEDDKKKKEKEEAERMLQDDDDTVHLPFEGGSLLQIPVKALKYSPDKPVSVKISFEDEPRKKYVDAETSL
UniProt P51153, sequence (P51153 whole entry): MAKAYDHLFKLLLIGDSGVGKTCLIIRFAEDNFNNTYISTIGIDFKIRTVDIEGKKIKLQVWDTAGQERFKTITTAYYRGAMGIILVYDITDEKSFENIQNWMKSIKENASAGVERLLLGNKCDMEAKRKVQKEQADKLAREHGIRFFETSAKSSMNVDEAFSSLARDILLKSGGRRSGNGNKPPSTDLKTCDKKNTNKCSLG

| Target | lysine labeling ratio R10:1 |
| --- | --- |
| UniProt P55285 (lysine site: K276) | 1.67 (active) |
| LRPAP1 (lysine site: K107) (UniProt P30533) | 1.78 (active) |
| RPL5 (lysine site: K284) (UniProt P46777) | 1.68 (active) |
| XRCC6 (lysine site: K114) (UniProt P12956) | 2.12 |
| UniProt P55072 (lysine site: K658) | 6.64 |
| MYH9 (lysine site: K760) (UniProt P35579) | 3.31 |
| IGSF3 (lysine site: K191) (UniProt O75054) | 4.16 |
| GAS1 (lysine site: K192) (UniProt P54826) | 1.34 (active) |
| BCAP31 (lysine site: K204) (UniProt P51572) | 1.82 (active) |
| RAB13 (lysine site: K107) (UniProt P51153) | 0.523 (active) |
| SCAMP3 (lysine site: K102) (UniProt O14828) | 1.06 (active) |
| TF (lysine site: K134) (UniProt P02787) | 2.36 |
| SLC4A7 (lysine site: K890) (UniProt Q9Y6M7) | 4.29 |
| ITGAV (lysine site: K149) (UniProt P06756) | 4.46 |
| FKBP4 (lysine site: K354) (UniProt Q02790) | 1.51 (active) |
| ITGA5 (lysine site: K588) (UniProt P08648) | 1.72 (active) |
| UniProt Q9UHN6 (lysine site: K1220) | 2.87 |
| G6PD (lysine site: K360) (UniProt P11413) | 2.07 |
| LNPEP (lysine site: K923) (UniProt Q9UIQ6) | 5.14 |
| UniProt Q12884 (lysine site: K334) | 3.23 |
| UniProt Q6NZI2 (lysine site: K122) | 5.32 |
| FLNA (lysine site: K2417) (UniProt P21333) | 4.07 |
| UniProt Q8WXI7 (lysine site: K13402) | 5.02 |
